Where “and” joins values, the source holds several entries; their conditions need not be identical. Identical values can stand only once. Screen size: about 350,000 compounds; about 2,100 (0.6%) were called active.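 Rule for the calls: active = inhibition of the ligand-induced calcium signal above about 50% at the single tested concentration (limit read from the data); inactive = the rest.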 The list comes from a sample in which actives are over-represented; it also holds similar structures and randomly drawn compounds. Some structures have more than one record in an assay (separate samples or runs), and their calls can disagree.
Assay: antagonists of CRF-BP/CRF-R2 complex, primary screen, cell-based, HEK293, calcium dye fluorescence, uHTS (AID 588475)
Settings: CRF-induced calcium fluorescence, at 11.8 µM, stronger effect = higher value

inhibition, inactive:
Cn1nc(-c2ccccc2)c2cc([N+](=O)[O-])ccc21 -1.55%, O=C(Nc1nnc(C2=COCCO2)o1)c1ccc([N+](=O)[O-])s1 -4.65%, COc1ccc(C(=O)NCCNc2ccc([N+](=O)[O-])cn2)cc1 3.69%, Cc1nc2sc(C(c3ccco3)N3CCC4(CC3)OCCO4)c(O)n2n1 (stereo unspecified) 11.4%, COc1cc(CNCc2cccs2)cc(Br)c1OC 4.12%, Cc1ccc(C)c(C(=O)COC(=O)Cn2[nH]c(=O)c3ccccc3c2=O)c1 6.49%, O[C@H]1CN(Cc2cccs2)[C@@H](c2ccc(Cl)cc2)C[C@@H]1n1cc(C2CC2)nn1 -16.1%, NC(=O)CSC1=Nc2ccccc2C2=NC(CCC(=O)NCc3ccc(F)cc3)C(=O)N12 (stereo unspecified) 15.6%, CCn1nc(C)c(NC(=O)/C=C/c2ccc(OC)c(COc3ccc(Br)cc3)c2)c1C 30.8%, O=[N+]([O-])c1ccc(C(S(=O)(=O)Cc2ccccc2)S(=O)(=O)Cc2ccccc2)cc1 5.72%, O=C(Nc1ccc(Br)cc1)c1cc(S(=O)(=O)Nc2ccccn2)ccc1Cl -2.82%, O=C(CN1CCC(NC(=O)Nc2ccccc2)CC1)Nc1cccc([N+](=O)[O-])c1 13.2%, FC(F)(F)Oc1ccc(NC(=S)NCc2ccccc2)cc1 44.6%, Cc1cccc(N2Cc3ccccc3C2=NC(=O)c2ccc(Cl)nc2)c1 -4.54%, Cc1cccc(N2CCN(C(C)C(=O)N3CCc4ccccc43)CC2)c1C (stereo unspecified) -7.95%, S=c1[nH]ccn1-c1ccc(Cl)cc1 -16.2%, CN1CCOC1c1ccc(C2OCCN2C)cc1 (stereo unspecified) 4.93%, CCc1c(C)nc(N)n2c(SCC(=O)NC3CCCCC3)nnc12 -4.43%, COc1ccc(S(=O)(=O)N2CCOCC2)cc1NC(=O)CSc1cc(C)ccc1C 1.57%, O=C(COC(=O)c1cncc(Br)c1)Nc1ccc(S(=O)(=O)N2CCOCC2)cc1 5.84%, Cc1cccc(OC(C)C(=O)N2CCc3ccccc3C2)c1 (stereo unspecified) 16.6%, Cc1cc(OC(=O)c2ccc(Cl)cc2)cc(=O)n1C 11.4%, COc1ccc(CCN=C2SCC(=O)N2Cc2ccccc2)cc1OC 7.2%, O=C(Nc1ccc(S(=O)(=O)N2CCOCC2)cc1)c1ccc2ncsc2c1 1.25%, Cc1ccc(C(=O)N/C(=C\c2cn(C)c3ccccc23)C(=O)N2CCN(C)CC2)cc1 1.64%, Cc1c(Br)ccc(NC(=O)COc2ccccc2C(N)=O)c1C -2.05%, S=c1[nH]nc(-c2ccc(Cl)cc2)n1CC1CCCO1 (stereo unspecified) 19%, Cc1nn(C)c(Oc2ccccc2)c1CCNS(=O)(=O)c1ccc(F)cc1 -3.36%, COc1ccc(C2(c3ccc(OC)cc3)NC(=O)N(CC(=O)Nc3cc(C)on3)C2=O)cc1 -31.2%, COc1ccc(N=C2C=CC(=O)O2)cc1 11.2%, O=C(NCC(=O)N(CC1CCCO1)C(C(=O)NC1CCCCC1)c1ccccc1)c1ccco1 (stereo unspecified) 2.38%, C=CCSc1nnc(N2C(=O)C(O)=C(C(=O)c3ccco3)C2c2ccc(F)cc2)s1 (stereo unspecified) 17.8%, Cc1c(NC(=O)c2coc(=O)c(Br)c2)c(=O)n(-c2ccccc2)n1C -18.5%, CC1CC(C)CN(C(=O)CCNC(=O)Cn2cnc3ccccc3c2=O)C1 (stereo unspecified) -2.21%, FC(F)(F)c1cc(-c2ccco2)nc(NCc2ccc(Cl)cc2)n1 -24.6%, CCC(C)N(C(=O)CSc1ncnc2c1cnn2-c1ccccc1)C1CCS(=O)(=O)C1 (stereo unspecified) -8.13%, COC(=O)C1=CO[C@@H](O[C@@H]2O[C@H](CO)[C@@H](O)[C@H](O)[C@H]2O)C2C1C[C@H](O)[C@@H]2C (stereo partly specified) 1.31%, O=S(=O)(CCc1nc2ccccc2o1)c1ccc(Cl)cc1 -6.01%, O=C(NNC(=S)NC1CC2CCC1C2)c1ccc(Cl)cc1 (stereo unspecified) -9.96%, COc1ccc(Cl)cc1NC(=O)CN(C)C(=O)c1cc2ccccc2cc1OC 9.16%, Cc1ccc(S(=O)(=O)NNC(=S)NC(C)(C)C)cc1 0.02%, OC(C#CCN1CCOCC1)(c1ccccc1)C1CCCCC1 (stereo unspecified) -6%, COc1cc(OC)cc(C(=O)N[C@H](C(=O)OCC(=O)NC(C)c2ccccc2)C(C)C)c1 (stereo partly specified) -108%, CC(=O)Oc1c(C(=O)c2nnc(C)o2)c(=O)n(Cc2ccccc2)c2ccccc12 -18.6%, O=C1CC2(CCCC2)C(=O)N1CN1CCN(S(=O)(=O)c2ccc(F)cc2F)CC1 6.17%, COc1ccc(NC2CC(=O)N(C)C2=O)cc1 (stereo unspecified) 20.5%, COc1ccccc1N(C)S(=O)(=O)c1ccc(Cl)c(C(=O)N2CCC(C(N)=O)CC2)c1 17.1%, Cc1nonc1C1CCCN1Cc1nc(-c2ccc(F)cc2F)oc1C (stereo unspecified) 17.3%, Cn1cc(S(=O)(=O)N2CCN(c3ccc(F)cc3)CC2)c(=O)n(C)c1=O -4.51%, CCCCCCCCCCCC(=O)O 16.1%, CCCCCCNC(=O)O[C@]12C[C@@H](C(=O)OC)[C@@H](C(=O)OC)C[C@@]1(O)CN(S(=O)(=O)c1ccc(C)cc1)C2 -0.13%, O=C(Nc1ccc(S(=O)(=O)Nc2ccccn2)cc1)c1ccccc1 -0.79%, CC(C)C(NS(=O)(=O)c1cccs1)C(=O)Nc1nc(C(C)(C)C)cs1 (stereo unspecified) 7.44%, Cc1oc2c(c1C(=O)N1CCOCC1)C(=O)c1ccccc1C2=O 3.77%, O=C1/C(=C/c2cccs2)CCc2ccccc21 -1.09%, CCNC(=O)CC1C(=O)N(c2ccc(F)cc2)C(=O)N1CCc1sccc1C (stereo unspecified) 3.16%, COc1ccccc1C1=CC(=O)CCC1 9.84%, Cc1cc(NC(=O)CN2C(=O)NC(CCc3ccccc3)C2=O)no1 (stereo unspecified) 5.91%, Cc1ccc(C(=O)Nc2ncccc2C)cc1S(=O)(=O)N1CCOCC1 -0.48%, O=C(CSc1nc(-c2ccccc2)cs1)Nc1cccc([N+](=O)[O-])c1 27.9%, NC(=O)C1(N2CCCCC2)CCN(C2CC(=O)N(Cc3ccc(N4CCCC4=O)cc3)C2=O)CC1 (stereo unspecified) -8.44%, COCCN(C(=S)Nc1ccccc1OC)C1CCN(C(C)C)CC1 -0.52%, Cc1ccc(OCC(=O)Nc2ccccc2C(=O)NC2CC2)cc1C 0.16%, O=C(Cc1cccs1)N/N=C/c1ccc(OCc2ccccc2)cc1 -49.7%, Cc1ccc(-n2cc3ccc([N+](=O)[O-])cc3n2)cc1 -2.01%, O=C(N[C@H]1C/C=C\C(c2ccc(F)cc2)N(Cc2ccccc2)C(=O)C1)OCC1c2ccccc2-c2ccccc21 (stereo partly specified) -13.4%, COc1ccc(Br)cc1/C=N/Nc1ccc(S(=O)(=O)Nc2ccccc2C(=O)O)cc1[N+](=O)[O-] 14.6%, COc1ccc([N+](=O)[O-])cc1N(CC(O)CN(CC(C)C)CC(C)C)S(=O)(=O)c1ccc(C)cc1 (stereo unspecified) -23.4%, CCCCn1c(N)c(N(CC(C)C)C(=O)c2cccc(S(=O)(=O)N3CCN(C(C)=O)CC3)c2)c(=O)[nH]c1=O 8.7%, COCC(=O)N1CCc2ccc(NC(=O)c3ccccc3Cl)cc2C1 6.03%, Cc1ccc(C)c(NC(=O)C(OC(=O)c2ccc(C)s2)c2ccccc2)c1 (stereo unspecified) -6.3%

inhibition, 66.6% (active) and 12.6% (inactive):
CN(CCOc1ccc(CC2SC(=O)NC2=O)cc1)c1ccccn1 (stereo unspecified)

inhibition, active:
C=CCOc1ccc(/C=C2\SC(=S)N(CCC(=O)O)C2=O)cc1 53.9%, COC(=O)c1nc2n(n1)C(c1ccc([N+](=O)[O-])cc1)C(C(=O)Nc1ccc(Cl)cc1)=C(C)N2 (stereo unspecified) 56.3%, O=C(NC(Nc1nc2ccc([N+](=O)[O-])cc2s1)(C(F)(F)F)C(F)(F)F)c1ccccc1 56.4%, Fc1ccccc1CNC(=S)Nc1ccc(Cl)cc1 66%, CCOC(=O)Cn1c2c(c(-c3ccccc3OC)cc1=O)CCCC2 57.5%, COc1cccc(OC)c1C(=O)N1CCN(Cc2cccnc2)CC1 56.1%, CCS(=O)(=O)C1=NSC2=NC(=O)/C(=C\c3cc(C)n(-c4cccc(OC)c4)c3C)C(=N)N21 81.8%, NC1=NC(=O)S/C1=C\c1ccc(O)cc1 51%, C=CCNC(=S)N/N=C/c1ccc(OCc2ccccc2)cc1 95.3%, O=C(N[C@H]1C/C=C\C(c2cccc(F)c2)N(Cc2ccccc2)C(=O)C1)OCC1c2ccccc2-c2ccccc21 (stereo partly specified) 98.1%, COc1cccc(C(=O)N2CCCC(CCC(=O)NCc3ccc(F)c(F)c3)C2)c1 (stereo unspecified) 50.4%, Cc1ccc(/C=N/NC(=S)Nc2cccc(S(=O)(=O)N(C)C)c2)o1 82.9%, O=C(Nc1cccc(F)c1)c1coc(=O)c(Br)c1 102%, Cn1nc(N)c2ncc(C(Cl)(Cl)Cl)nc21 73.4%, CCOc1cc(/C=C(/C#N)c2ccc(Cl)cc2)cc(Cl)c1OCC(=O)O 57.4%, CC1CCc2[nH]c3ccc(C(=O)N(C)CC(=O)Nc4cccc(F)c4)cc3c2C1 (stereo unspecified) 104%, CCOc1cc(C2C(C(=O)OC)=CN(C3CCCC3)C=C2C(=O)OC)cc(Br)c1O 50.2%, COC(=O)C(NC(=O)c1ccc(OC)cc1)(Nc1ncc(S(=O)(=O)c2ccc([N+](=O)[O-])cc2)s1)C(F)(F)F (stereo unspecified) 72.6%, Cc1cc([N+](=O)[O-])ccc1NC1CCCC1 72%
